Inconclusive results are not listed. Active and inactive are the calls of the source. Calls follow the shape of the dose curve; as a rule, active = well fitted curve in the direction sought with a large enough effect; inconclusive = small, poorly fitted or top-dose-only effect, or another doubt; inactive = no such curve, though single readings can be large; an effect the other way counts as inactive or inconclusive.
Tests used:
[1] = biological target: Luciferin 4-monooxygenase (Photinus pyralis) (UniProt P08659); assay: Primary firefly luciferase (FLuc) qHTS assay for identification of artifact compounds. (AID 1845220); details: purified firefly luciferase, luminescence, 5 min; series mostly up to 54.1 µM; also: nearly all actives have a fitted effect of over 60% in size
Summary of the method: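 Reaction readout was CCD-imaged luminescence, taken 5 min after adding 10 nM purified firefly enzyme to compound-treated wells holding 10 uM luciferin and ATP in pH 7.6 buffer.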

[2] = system: Nanoluciferase (engineered Oplophorus gracilirostris luciferase); assay: Primary Nanoluciferase (NLuc) qHTS assay for identification of artifact compounds. (AID 1845222); details: NLuc-conditioned medium, Nano-Glo luminescence, 5 min; series mostly up to 54.1 µM;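 also: NLuc secreted into diluted conditioned medium of S16 cells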
Summary of the method: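 Concentration-response data were obtained by luminescence after 5 min with Nano-Glo substrate at 1:100. The enzyme was diluted S16 NLuc-expressing cell medium, preincubated with compound for 15 min at RT. Curves were fitted with a 4-parameter Hill model.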

[3] = Primary redox qHTS assay for identification of artifact compounds. (AID 1845223); details: Amplex Red/HRP redox cycling with DTT, fluorescence; series mostly up to 53.8 µM
Summary of the method: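 Amplex Red (25 uM) and HRP (250 mU/mL) in HBSS, with compounds for 15 min, then 250 uM DTT for 30 min, room temperature, dark. Fluorescence 525/598 nm read; normalized to DMSO and 10 uM DA3003; Hill fit.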

[4] = biological target: Cytochrome P450 2D6 (Homo sapiens) (UniProt P10635); assay: qHTS for inhibitors of CYP2D6 against the NCATS DSHEA and TCM libraries (AID 1919972); details: CYP2D6 enzymatic inhibition, luminescence qHTS; series mostly up to 34.1 µM
Summary of the method: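 Steps: enzyme plus luciferin substrate dispensed; test substances pinned; 15 min RT; 1x NADPH regenerating solution added, 30–45 min RT protected from light; detection reagent, 30 min RT; luminescence measured. Minus-enzyme wells as background.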

[5] = KB-3-1 P-gp reporter qHTS against the NCATS DSHEA and TCM libraries (AID 1919975); details: KB-3-1 parental cells, CellTiter-Glo luminescence viability, 72 h; series mostly up to 26.1 µM
Summary of the method: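 KB-3-1 parental line, 1536-well qHTS: cells seeded, ~4 h attachment, pintool compound addition, ~72 h at 37C, then CellTiter-Glo, 30 min RT, luminescence. Concentration-response format.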

[6] = Primary fluorescence-based thiol-reactive (MSTI) qHTS assay for identification of artifact compounds. (AID 1845221); details: MSTI thiol-reactivity probe, 1 h; series mostly up to 53.8 µM;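 also: thiol-reactive compounds lower the probe fluorescence signal; nearly all actives have a fitted effect of over 65% in size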
Summary of the method: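 First, 4 uM MSTI in 2% DMSO/PBS pH 7.4 was dispensed; next, compounds were added; then plates sat 1 h at room temperature without light. Finally, emission at 598 nm was recorded.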

[7] = biological target: Cytochrome P450 3A4 (Homo sapiens) (UniProt P08684); assay: qHTS for inhibitors of CYP3A4 against the NCATS DSHEA and TCM libraries (AID 1919971); details: recombinant CYP3A4 enzyme activity, luminescence qHTS; series mostly up to 34.1 µM;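 also: inhibition lowers luminescence from luciferin made by CYP3A4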
Summary of the method: (§1)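 Luminescent P450-Glo readout. Enzyme plus pro-luciferin substrate in manufacturer buffer (typically 100 mM KPO4); 15 min RT preincubation; 1x NADPH regenerating system, 30-45 min RT in the dark; detection reagent 30 min.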

[8] = biological target: Cytochrome P450 2C9 (Homo sapiens) (UniProt P11712); assay: qHTS for inhibitors of CYP2C9 against the NCATS DSHEA and TCM libraries (AID 1919973); details: recombinant CYP2C9 enzyme activity, luminescence; series mostly up to 34.1 µM;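 also: luminogenic pro-luciferin CYP2C9 substrate turned into luciferin with NADPH regeneration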
Summary of the method: as §1

[9] = biological target: Cytochrome P450 2C19 (Homo sapiens) (UniProt P33261); assay: qHTS for inhibitors of CYP2C19 against the NCATS DSHEA and TCM libraries (AID 1919974); details: CYP2C19 enzyme inhibition, luminescence qHTS; series mostly up to 34.1 µM;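 also: luminescence from luciferin released by CYP2C19 oxidation of a pro-luciferin substrate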
Summary of the method: as §1

[10] = biological target: Cytochrome P450 1A2 (Homo sapiens) (UniProt P05177); assay: qHTS for inhibitors of CYPIA2 against the NCATS DSHEA and TCM libraries (AID 1919976); details: recombinant CYP1A2 enzyme activity, luminescence; series mostly up to 37 µM;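 also: light from luciferin formed by CYP1A2 from a pro-luciferin substrate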
Summary of the method: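 Human CYP1A2 with its pro-luciferin substrate in supplier buffer (typically 100 mM KPO4) was pre-incubated with compounds 15 min at RT. Reaction was started with 1x NADPH regeneration solution and run 30-45 min at RT in the dark, then luminescence was read after P450-Glo detection reagent (30 min RT).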

Measured: Potency

Chain of Cytochrome P450 2D6 (Homo sapiens) (P10635 whole entry, looked up): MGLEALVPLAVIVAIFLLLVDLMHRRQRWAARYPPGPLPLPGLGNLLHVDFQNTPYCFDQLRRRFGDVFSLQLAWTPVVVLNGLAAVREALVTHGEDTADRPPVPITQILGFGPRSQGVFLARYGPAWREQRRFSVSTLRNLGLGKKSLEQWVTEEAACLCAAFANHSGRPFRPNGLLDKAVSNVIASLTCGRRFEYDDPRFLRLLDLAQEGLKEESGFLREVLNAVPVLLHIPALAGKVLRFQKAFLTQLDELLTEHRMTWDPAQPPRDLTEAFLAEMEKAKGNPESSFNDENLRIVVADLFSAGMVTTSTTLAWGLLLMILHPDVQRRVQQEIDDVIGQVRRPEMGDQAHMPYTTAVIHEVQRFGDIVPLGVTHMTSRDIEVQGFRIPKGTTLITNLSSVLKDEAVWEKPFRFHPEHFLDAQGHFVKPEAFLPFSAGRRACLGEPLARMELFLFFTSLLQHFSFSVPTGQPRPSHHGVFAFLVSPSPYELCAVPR
Chain of Cytochrome P450 2C9 (Homo sapiens) (P11712 whole entry, looked up): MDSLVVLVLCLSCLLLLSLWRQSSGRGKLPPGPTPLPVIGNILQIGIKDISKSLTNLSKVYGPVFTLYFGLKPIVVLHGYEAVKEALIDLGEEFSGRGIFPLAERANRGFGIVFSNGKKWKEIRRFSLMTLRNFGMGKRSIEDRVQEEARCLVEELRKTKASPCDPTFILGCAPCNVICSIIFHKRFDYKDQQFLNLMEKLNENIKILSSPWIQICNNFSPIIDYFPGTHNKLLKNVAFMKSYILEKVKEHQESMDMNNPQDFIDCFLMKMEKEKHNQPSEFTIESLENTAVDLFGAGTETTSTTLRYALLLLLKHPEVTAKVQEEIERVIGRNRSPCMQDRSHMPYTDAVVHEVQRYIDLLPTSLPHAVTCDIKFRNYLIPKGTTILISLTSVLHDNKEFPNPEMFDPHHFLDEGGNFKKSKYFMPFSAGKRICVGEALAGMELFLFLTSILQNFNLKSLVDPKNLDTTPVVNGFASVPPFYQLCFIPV
Chain of Cytochrome P450 3A4 (Homo sapiens) (P08684 whole entry, looked up): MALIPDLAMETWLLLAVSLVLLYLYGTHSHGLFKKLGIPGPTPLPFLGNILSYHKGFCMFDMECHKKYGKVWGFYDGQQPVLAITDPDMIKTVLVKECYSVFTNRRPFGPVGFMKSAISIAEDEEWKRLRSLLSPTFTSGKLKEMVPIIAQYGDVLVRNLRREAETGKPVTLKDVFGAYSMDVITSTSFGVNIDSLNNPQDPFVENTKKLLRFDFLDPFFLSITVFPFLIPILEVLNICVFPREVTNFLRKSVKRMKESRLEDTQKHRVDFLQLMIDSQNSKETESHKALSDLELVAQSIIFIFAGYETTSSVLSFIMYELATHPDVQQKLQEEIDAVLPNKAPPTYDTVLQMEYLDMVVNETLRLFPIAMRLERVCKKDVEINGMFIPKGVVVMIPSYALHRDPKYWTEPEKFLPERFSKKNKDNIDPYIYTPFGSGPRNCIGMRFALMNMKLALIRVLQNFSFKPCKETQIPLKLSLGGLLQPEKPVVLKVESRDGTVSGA
Chain of Cytochrome P450 2C19 (Homo sapiens) (P33261 whole entry, looked up): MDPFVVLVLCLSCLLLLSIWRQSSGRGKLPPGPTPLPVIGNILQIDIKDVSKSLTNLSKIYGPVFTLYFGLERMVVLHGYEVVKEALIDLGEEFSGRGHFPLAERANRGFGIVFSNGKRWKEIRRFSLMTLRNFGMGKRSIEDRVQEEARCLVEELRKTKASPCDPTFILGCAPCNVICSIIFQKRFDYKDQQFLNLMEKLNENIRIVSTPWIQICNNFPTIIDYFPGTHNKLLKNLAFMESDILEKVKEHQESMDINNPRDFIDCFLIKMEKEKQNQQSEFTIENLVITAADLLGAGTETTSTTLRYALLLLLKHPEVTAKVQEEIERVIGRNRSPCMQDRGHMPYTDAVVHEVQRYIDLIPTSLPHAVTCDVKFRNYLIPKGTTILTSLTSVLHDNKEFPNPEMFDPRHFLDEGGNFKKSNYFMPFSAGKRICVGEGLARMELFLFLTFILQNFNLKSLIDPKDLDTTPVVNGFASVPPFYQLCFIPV
Chain of Cytochrome P450 1A2 (Homo sapiens) (P05177 whole entry, looked up): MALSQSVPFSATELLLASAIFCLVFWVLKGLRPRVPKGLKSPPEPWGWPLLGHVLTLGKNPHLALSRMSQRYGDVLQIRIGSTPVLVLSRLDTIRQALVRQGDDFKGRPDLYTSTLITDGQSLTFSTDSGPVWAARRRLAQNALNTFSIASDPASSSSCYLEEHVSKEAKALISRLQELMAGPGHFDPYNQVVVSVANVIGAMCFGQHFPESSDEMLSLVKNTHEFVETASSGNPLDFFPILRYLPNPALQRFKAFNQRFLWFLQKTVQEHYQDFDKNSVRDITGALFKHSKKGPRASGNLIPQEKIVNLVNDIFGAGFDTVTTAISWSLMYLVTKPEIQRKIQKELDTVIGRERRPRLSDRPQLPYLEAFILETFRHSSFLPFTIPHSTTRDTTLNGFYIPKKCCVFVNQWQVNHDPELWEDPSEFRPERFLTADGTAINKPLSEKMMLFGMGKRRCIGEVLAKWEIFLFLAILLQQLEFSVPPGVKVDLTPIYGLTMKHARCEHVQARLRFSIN

Cc1ccc2nc(N)[nH]c(=O)c2c1Sc1ccncc1
inactive: [1] | [2] | [3]

CC1=C(C/C=C(\C)CCC[C@H](C)CCC[C@H](C)CCCC(C)C)C(=O)c2ccccc2C1=O
inactive: [4] | [5]

Cc1cc(C(C#N)c2ccc(Cl)cc2)c(Cl)cc1NC(=O)c1cc(I)cc(I)c1O (stereo not drawn)
inactive: [6] | [2] | [3]

CC12CCC(CC1)C(C)(C)O2
inactive: [7] | [4] | [8] | [9] | [5] | [10]

Cn1c(=O)c2c(ncn2CC2OCCO2)n(C)c1=O
inactive: [1] | [6] | [2] | [3]

CCCCN1CCCC[C@H]1C(=O)Nc1c(C)cccc1C
inactive: [1] | [6] | [2] | [3]

CCOC(CN1CCN(CC(C)C(=O)c2ccccc2)CC1)c1ccccc1 (stereo not drawn)
inactive: [1] | [2]

COc1ccc2cc1Oc1ccc(cc1)C[C@H]1c3c(cc4c(c3Oc3cc5c(cc3OC)CCN(C)[C@@H]5C2)OCO4)CCN1C
inactive: [1] | [6] | [2] | [3]

COc1ccc2[nH]c(S(=O)Cc3ncc(C)c(OC)c3C)nc2n1 (stereo not drawn)
inactive: [1] | [6] | [2] | [3]

CCOc1nc2cccc(C(=O)O)c2n1Cc1ccc(-c2ccccc2-c2nn[nH]n2)cc1
inactive: [1] | [6] | [3]

c1ccc(CN(CC2=NCCN2)c2ccccc2)cc1
inactive: [1] | [6] | [2] | [3]

C[C@]12CC[C@@H]3c4ccc(O)cc4CC[C@H]3[C@@H]1CC[C@@H]2OC(=O)CCC1CCCC1
inactive: [1] | [6] | [2] | [3]
